Among the data in PubChem BioAssay (NCATS) are Potency, outcome and max response values, retold here.

Results filed as inconclusive are left out. A number with no mark means an inactive call. Calls of active or inactive are those of the source. Calls follow the shape of the dose curve; as a rule, active = well fitted curve in the direction sought with a large enough effect; inconclusive = small, poorly fitted or top-dose-only effect, or another doubt; inactive = no such curve, though single readings can be large; an effect the other way counts as inactive or inconclusive.

In test [1] the test system is NIH3T3. The test can be described thus: Cytotoxic Profiling of Annotated Libraries Using Quantitative High-Throughput Screening (AID 1296008). Also: nearly all actives have a fitted effect of over 60% in size. The conditions noted are these: Five cell lines viability, CellTiter-Glo ATP luminescence, 48-72 h; max response: active compounds read low. In outline: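 Cytotoxicity was measured as CellTiter-Glo ATP luminescence, read after 10 min at room temperature. Compound treatment of the cells lasted 48 or 72 hr at 37 degrees Celsius in a qHTS format.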

In a further test the test system is MCC-26. The test is described as follows: qHTS assay to identify novel small-molecules to repurpose for Merkel cell carcinoma treatment (AID 1296009). Also: nearly all actives have a fitted effect of over 60% in size. The conditions noted are these: MCC and control cell lines, CellTiter-Glo viability, 72 h; series mostly up to 46 µM. In outline: (§1)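 After compound transfer in DMSO, plates were kept 72 hr at 37 degree celsius. Luminescent ATP signal from CellTiter-Glo served as viability measure, normalized against DMSO and no-cell controls.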

The next test relates to MKL-2. The test is described as above. The conditions noted are these: MCC and control cell lines, CellTiter-Glo viability, 72 h; series mostly up to 46 µM. In outline: as §1
The next test relates to C33A. The test can be described thus: Primary qHTS to identify gynecologic anti-cancer compounds using libraries of approved drugs and bioactive compounds (AID 1345084). Also: nearly all actives have a fitted effect of over 55% in size. The conditions noted are these: Gynecologic cancer cell panel viability, ATPlite luminescence, 48 h; series mostly up to 57.5 µM. In outline: (§2)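 Cell viability after 48 h drug treatment, ATPlite luminescence readout; five doses.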

For another test, the system named is CAOV3. The description is as above. The conditions noted are these: Gynecologic cancer cell panel viability, ATPlite luminescence, 48 h; series mostly up to 57.5 µM. In outline:
as §2

The subject of the next test is CASKI. Described as above. The conditions noted are these: Gynecologic cancer cell panel viability, ATPlite luminescence, 48 h; series mostly up to 57.5 µM. Put shortly: as §2
The next test deals with Es-2. Described as above. The conditions noted are these: Gynecologic cancer cell panel viability, ATPlite luminescence, 48 h; series mostly up to 57.5 µM. Put shortly:
as §2

In the next test the test system is HeLa. The description is as above. The conditions noted are these: Gynecologic cancer cell panel viability, ATPlite luminescence, 48 h; series mostly up to 57.5 µM. In outline: as §2
Test [2] relates to Hek293T. Described as above. The conditions noted are these: Gynecologic cancer cell panel viability, ATPlite luminescence, 48 h, control line for the selectivity index; series mostly up to 57.5 µM. Put shortly: as §2
Another test concerns JEG-3. The test is described as above. The conditions noted are these: Gynecologic cancer cell panel viability, ATPlite luminescence, 48 h; series mostly up to 57.5 µM. In outline: as §2
A further test relates to OV90. Described as above. The conditions noted are these: Gynecologic cancer cell panel viability, ATPlite luminescence, 48 h; series mostly up to 57.5 µM. In outline:
as §2

The next test concerns MCC-13. The test can be described thus: qHTS assay to identify novel small-molecules to repurpose for Merkel cell carcinoma treatment (AID 1296009). Also: nearly all actives have a fitted effect of over 60% in size. The conditions noted are these: MCC and control cell lines, CellTiter-Glo viability, 72 h; series mostly up to 46 µM. Put shortly:
as §1

A further test has as its system MKL-1. The description is as above. The conditions noted are these: MCC and control cell lines, CellTiter-Glo viability, 72 h; series mostly up to 46 µM. In outline: as §1
The test system of test [3] is NIH3T3. The test is described as above. The conditions noted are these: MCC and control cell lines, CellTiter-Glo viability, 72 h; at 44.8 µM (top of the series) unless noted. Put shortly:
as §1

A further test concerns UISO. Described as above. The conditions noted are these: MCC and control cell lines, CellTiter-Glo viability, 72 h; series mostly up to 46 µM. In outline:
as §1

A further test relates to WaGa. The test is described as above. The conditions noted are these: MCC and control cell lines, CellTiter-Glo viability, 72 h; series mostly up to 46 µM. In outline:
as §1

In the next test the test system is HACAT. Described as above. The conditions noted are these: MCC and control cell lines, CellTiter-Glo viability, 72 h; at 44.8 µM (top of the series) unless noted. In outline:
as §1

Test [4] concerns HEK293T. The description is as above. The conditions noted are these: MCC and control cell lines, CellTiter-Glo viability, 72 h; at 44.8 µM (top of the series) unless noted. Put shortly: as §1
% is scaled to controls: 0 for no effect and ±100 for the full control effect; potency is read from the fitted curve at half-maximal effect.

As to `Cc1nc(N)nc(N)c1-c1ccc(Cl)c(Cl)c1`, the Potency in the test on NIH3T3 [1] is 0.841 µM (active); in the test with C33A it was 0.447 µM (active); in the test on CASKI, 1.41 µM (active); with Es-2 it was 1 µM (active); with HeLa, 11.2 µM (active); in the test with Hek293T [2], 1.58 µM (active). In addition, the Potency in the test with JEG-3 is 11.2 µM (active); in the test on OV90, 0.891 µM (active). Moreover, the Potency result in the test with MCC-26, in the test with MKL-2 and in the test with CAOV3 was “inactive” each time.
Regarding `CCC1(c2cnc[nH]2)Cc2ccccc2C1`, the Potency result with MCC-13, in the test on MCC-26, in the test with MKL-1, in the test with MKL-2, in the test with UISO and in the test on WaGa was “inactive” in each case. Also, the Potency result in the test on C33A, in the test with CASKI, in the test on Es-2, in the test on HeLa, in the test on Hek293T [2] and with JEG-3 was “inactive” throughout. Moreover, the Potency result in the test with OV90 was “inactive”. In addition, the outcome in the test on NIH3T3 [3] was inactive.
`O=C(Nc1ccc(Cl)cc1)Nc1ccc(Cl)c(C(F)(F)F)c1`: the Potency with MKL-1 is 21.1 µM (active); with MKL-2 it was 7.5 µM (active); with UISO, 10.6 µM (active); with WaGa it was 26.6 µM (active); in the test on C33A, 17.8 µM (active); in the test with Es-2, 28.2 µM (active). Besides, the Potency with HeLa is 14.1 µM (active); with Hek293T [2] it was 14.1 µM (active); in the test on OV90, 25.1 µM (active). Further, the Potency entry in the test with JEG-3 was “inactive”.
As to `Nc1ncnc2nc[nH]c12`, the call in the test on HACAT was inactive. Also, the Potency entry with MCC-13, in the test with MCC-26, with MKL-1, with MKL-2, in the test on UISO and with WaGa was “inactive” throughout. The Potency entry with C33A, with CASKI, with Es-2, in the test with HeLa, in the test on Hek293T [2] and in the test on JEG-3 was “inactive” throughout. Besides, the Potency result in the test on OV90 is “inactive”.
With `Nc1ccc2c(c1)CN1C(=O)c3ccccc3C1=N2`, the Potency with NIH3T3 [1] is 7.31 µM (active); in the test on CASKI, 6.31 µM (active); in the test with Es-2, 10 µM (active); in the test with JEG-3, 11.2 µM (active). Moreover, the Potency result in the test with MCC-26, in the test on MKL-2 and in the test with UISO was “inactive” in each case.
In the case of `CCOC(=O)C1=C(C)NC(C)=C(C(=O)OCC)C1c1ccccc1/C=C/C(=O)OC(C)(C)C`, the Potency entry in the test on MCC-26, in the test on Es-2, in the test with HeLa, with Hek293T [2], in the test with JEG-3 and with OV90 was “inactive” throughout. The Potency in the test on MKL-1 was 26.6 µM (active); with MKL-2, 21.1 µM (active); in the test with UISO, 26.6 µM (active); with WaGa it was 23.7 µM (active).
`CC(COc1ccccc1)NN` (stereo not given): the Potency result in the test with C33A, with CAOV3, in the test with CASKI, in the test on Es-2, in the test on HeLa and with Hek293T [2] was “inactive” each time. Also, the Potency entry with JEG-3 and in the test with OV90 was “inactive” throughout.
`CCN(CC)CCOc1ccc(/C(=C(\Cl)c2ccccc2)c2ccccc2)cc1`: the Potency is 23.7 µM (active) with MKL-1, 26.6 µM (active) in the test on WaGa and 14.1 µM (active) in the test on OV90. Moreover, the Potency result in the test on CASKI, with HeLa and with JEG-3 was “inactive” throughout.
Take `Nc1c2ccccc2nc2ccccc12`: the Potency in the test on NIH3T3 [1] was 21.1 µM (active); with MCC-13, 18.8 µM (active); in the test with MKL-1 it was 3.35 µM (active); in the test on Es-2 it was 14.1 µM (active); in the test on Hek293T [2] it was 8.91 µM (active); in the test with OV90, 28.2 µM (active).
Consider `COc1c(N2C[C@@H]3CCCN[C@@H]3C2)c(F)cc2c(=O)c(C(=O)O)cn(C3CC3)c12`, for which the Potency result with C33A, in the test with CAOV3, in the test with CASKI, in the test on Es-2, in the test with HeLa and in the test with Hek293T [2] was “inactive” each time. The Potency entry with JEG-3 and in the test on OV90 was “inactive” each time.
As for `COC(=O)[C@H]1[C@H]2C[C@@H]3c4[nH]c5cc(OC)ccc5c4CCN3C[C@H]2C[C@@H](OC(=O)/C=C/c2ccc(O)c(OC)c2)[C@@H]1OC`, the Potency entry in the test with MCC-13, in the test with C33A, in the test on CASKI, in the test with Es-2, in the test on HeLa and in the test with Hek293T [2] was “inactive” throughout. Moreover, the Potency with OV90 was 31.6 µM (active).
Turning to `O=C(Nc1ccc(Cl)cc1)Nc1ccc(Cl)c(Cl)c1`, the Potency in the test on MKL-1 was 18.8 µM (active); with MKL-2, 5.96 µM (active); in the test with UISO, 10.6 µM (active); in the test on WaGa, 21.1 µM (active). Besides, the Potency result in the test on CASKI was “inactive”.
In the case of `O=C(c1ccccc1)c1ccccc1`, the Potency entry with C33A, with CAOV3, with CASKI, in the test with Es-2, in the test on HeLa and in the test with Hek293T [2] was “inactive” in each case. Further, the Potency entry in the test on JEG-3 and in the test with OV90 was “inactive” each time.
For `O=C1[C@@H]2[C@H]3CC[C@H](C3)[C@@H]2C(=O)N1CCCCN1CCN(c2ncccn2)CC1`, the Potency entry in the test on C33A, in the test with CAOV3, in the test with CASKI, in the test with Es-2, in the test with HeLa and with Hek293T [2] was “inactive” in each case. The Potency entry with JEG-3 and with OV90 was “inactive” in each case.
`Cc1cc(OCCOCC[N+](C)(C)Cc2ccccc2)ccc1C(C)(C)CC(C)(C)C`: the Potency in the test on UISO is 4.22 µM (active). Besides, the Potency entry with Es-2, in the test on HeLa and with JEG-3 was “inactive” in each case.
`CCCc1c2oc(C(=O)O)cc(=O)c2cc2c(=O)cc(C(=O)O)n(CC)c12`: the molecule was called inactive in the test with HACAT and in the test with NIH3T3 [3]. The Potency result in the test on MCC-13, in the test on MCC-26, in the test on MKL-1, in the test on MKL-2, with UISO and in the test with WaGa was “inactive” in each case. In addition, the Potency result with C33A, in the test with CAOV3, with CASKI, in the test with Es-2, in the test with HeLa and in the test with Hek293T [2] was “inactive” throughout. Further, the Potency result with JEG-3 and with OV90 was “inactive” each time.
As for `CN1CCCN=C1/C=C/c1cccs1`, the result in the test with HACAT and in the test with HEK293T [4] was inactive. In addition, the Potency entry in the test with MCC-13, with MCC-26, in the test on MKL-1, in the test on MKL-2, in the test with UISO and in the test with WaGa was “inactive” in each case. Further, the Potency result in the test with C33A, in the test on CAOV3, in the test with CASKI, with Es-2, with HeLa and with Hek293T [2] was “inactive” throughout. Also, the Potency result in the test on JEG-3 and with OV90 was “inactive” throughout.
For the molecule `NC(=O)C1(N2CCCCC2)CCN(CCCN2c3ccccc3CCc3ccc(Cl)cc32)CC1`, the Potency with C33A was 25.1 µM (active); in the test with OV90, 22.4 µM (active).
On to `CCCCCC(=O)O[C@]1(C(C)=O)CC[C@H]2[C@@H]3CCC4=CC(=O)CC[C@]4(C)[C@H]3CC[C@@]21C`, for which the Potency entry with MCC-26, with MKL-2, with CAOV3, with CASKI, in the test on Es-2 and in the test on JEG-3 was “inactive” each time.
With `CN(C)c1cc2c(Nc3ccc4c(cnn4Cc4ccccc4)c3)ncnc2cn1`, the max response in the test with NIH3T3 [1] was -15.7%. Moreover, the Potency result in the test on C33A, in the test with CAOV3, in the test with CASKI, in the test on Es-2, in the test on HeLa and with Hek293T [2] was “inactive” in each case. The Potency entry with JEG-3 and in the test with OV90 was “inactive” throughout.
